# Source: PubChem BioAssay
# D2 PAM-1 – human D2 receptor positive allosteric modulation. DiscoveRx D2 beta-arrestin cells, luminescence, 90 min; 100% = 57 uM dopamine signal. potentiation, % (test concentration not listed). 360,000 tested, 0.23% active. AID 624464. P14416; in the data active means potentiation above about 50%; inconclusive means mostly about 30% to 49%
#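 PathHunter beta-arrestin assay in DiscoveRx D2 cells. Compounds were added with an EC20 of dopamine (50 nM final) for 90 min at 37 deg C. Luminescence was read 1 h after detection reagent, with 57 uM dopamine as the EC100 control.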
# D2 ag-1 – human D2 receptor agonism in beta-arrestin assay; activation, % (test concentration not listed); P14416; DiscoveRx PathHunter D2 beta-arrestin, luminescence, 90 min; 100% = 57 uM dopamine signal; 360,000 tested, 0.084% active; in the data active means activation above about 40%; inconclusive means between about 15% and that limit
#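 Agonist mode: compounds alone added to overnight-plated D2 PathHunter cells for 90 min at 37 C, with 57 uM final dopamine (EC100) defining full response. Beta-arrestin recruitment detected by chemiluminescent reagent, read after 1 h at ambient temperature.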
# D2 PAM-2 – D2 dopamine receptor (human) potentiation | HEK293 T-REx D2, calcium flux, EC20 dopamine potentiation | potentiation, % at 10 µM | 340,000 tested, 0.34% active | AID 485347;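 active means potentiation over 3 SD above the plate norm, cut at about 30% in these data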; further: 0% is about no effect
#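 Primary screen. Calcium kinetics in induced HEK293 T-REx D2 cells: compound pre-addition 180 s, EC20 dopamine, 180 s more.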
# D2 antag – antagonizes the human D2 dopamine receptor; P14416; HEK293 TREx D2 cells, calcium flux, dopamine EC80; inhibition, % at 10 µM; 340,000 tested, 2% active; AID 485344; in the data active means inhibition above about 30%; inactive means below that, where a call was filed; further: 0% is about no effect
#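 Calcium mobilization kinetics were recorded at 1 s intervals in tetracycline-induced HEK293 T-REx D2 cells, first for 180 s after compound addition and then 180 s after EC80 dopamine.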
# D2 ag-2 – agonists of human D2 dopamine receptor; P14416; HEK293 T-REx D2 cells, calcium flux agonist mode; activation, % at 2 µM; 340,000 tested, 0.53% active; AID 485358;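 active means activation over 3 SD above normal in the single-dose calcium agonist read, cut at about 30% in these data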; further: 0% is about no effect
#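 Agonism scored from kinetic calcium signal (1 read/sec, 180 s) following compound pin transfer, after a 10 s baseline. Cells: HEK293 Trex line expressing inducible D2 receptor coupled to calcium, dye-loaded after overnight culture at 30 C.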
# D3 ag – confirmation of human D3 dopamine receptor agonists, beta-arrestin; 2,300 tested, 4% active; Potency, µM (top dose mostly 76.9 µM), for the others: top-dose activation, actives largely listed as activators; DiscoveRx D3 beta-arrestin cells, luminescence, 90 min; shares compounds with D2 ag-2;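 further: potency means the concentration at half of the fitted maximal effect; 100% = dopamine control response; nearly all actives have a fitted effect of over 70% in size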
# Target sequence (P35462 whole entry, looked up): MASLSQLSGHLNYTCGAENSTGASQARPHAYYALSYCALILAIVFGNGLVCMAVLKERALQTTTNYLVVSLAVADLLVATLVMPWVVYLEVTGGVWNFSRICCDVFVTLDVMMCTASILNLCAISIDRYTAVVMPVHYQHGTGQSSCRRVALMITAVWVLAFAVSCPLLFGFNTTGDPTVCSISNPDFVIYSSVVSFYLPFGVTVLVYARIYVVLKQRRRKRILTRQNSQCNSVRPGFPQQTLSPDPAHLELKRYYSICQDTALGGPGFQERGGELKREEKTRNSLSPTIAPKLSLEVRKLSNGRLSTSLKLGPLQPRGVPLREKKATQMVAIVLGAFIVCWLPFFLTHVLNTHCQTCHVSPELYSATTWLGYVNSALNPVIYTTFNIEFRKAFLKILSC
# D2 ag-3 – counter-screen for D3 agonists: human D2 dopamine receptor agonism; 2,300 tested, 5.9% active; Potency, µM (series often up to 76.9 µM), for the others: at the highest dose activation, most hits filed as activators; AID 720507; DiscoveRx PathHunter D2 beta-arrestin, luminescence, 90 min; response scale: percent relative to full dopamine signal; shares compounds with D2 ag-2; further: potency means the concentration at half of the fitted maximal effect; % of control where 0% means no effect; nearly all actives have a fitted effect of over 70% in size
# * hit, by the source's call; ? = inconclusive; · = no result given. The list is not random: actives were taken first. Their share in the collection is about 2.4%. Unless noted, the call rests on the fitted dose curve; in most records, active means well fitted activation curve with a large enough effect; inconclusive means small, poorly fitted or top-dose-only effect; inactive means flat fitted curve, though single readings scatter.
SMILES,D2 PAM-1,D2 ag-1,D2 PAM-2,D2 antag,D2 ag-2,D3 ag,D2 ag-3
Cc1cc(F)ccc1S(=O)(=O)N1CCCOC1CNC(=O)C(=O)NCCN1CCOCC1 (stereo unspecified),14,3,3,5,2,·,·
COc1ccc(N2CCN(C(=O)CCCNC(=O)Cn3cnc4sc(C)c(C)c4c3=O)CC2)cc1,-8,-4,-22,-4,44*,-1%,6%
Clc1ccc(-n2ncc3c(NCc4ccco4)ncnc32)cc1,6,1,-9,-22,-2,4%,3%
C=CCSc1nnc2c(n1)OC(c1cccnc1)N(C(C)=O)c1ccccc1-2 (stereo unspecified),-14,-3,2,-8,0,·,·
Cn1c(CC(=O)NNC(=O)c2ccccc2[N+](=O)[O-])nc2ccccc21,-6,-4,-10,-19,2,-4%,0%
COc1ccc(CN2CCC(C(=O)Nc3ccc(Oc4ccccc4)nc3)CC2)cc1F,-15,-1,-1,11,2,·,·
Cc1cc(/C(N)=N/OC(=O)c2ccc(Cl)cc2)no1,-4,2,-7,-7,-1,·,·
CC(C)c1cccc(-c2ccc3c(c2)S(=O)(=O)c2cccc(C(=O)O)c2C3=O)c1,-14,-4,-7,-2,-1,-1%,0%
O=C(NC1CCCCC1)c1cccc2c1C(=O)c1ccc(N3CCCC3)cc1S2(=O)=O,-8,-2,·,·,·,·,·
COc1cccc(NC(=O)CN(C)S(=O)(=O)c2cccs2)c1,·,·,-9,·,·,·,·
O=C(CCN1CCN(c2ccccc2F)CC1)Nc1ccc(F)cc1,-75,3,-16,88*,14,?,7%
CCCCN(C)CCCNC(=O)Cn1ncc2c3ccccc3n(Cc3cc(C)ccc3C)c2c1=O,·,·,10,·,·,·,·
COc1ccc2c3c(cccc13)OC2=O,-1,0,9,5,-1,·,·
CCN1CCN(CCn2c(=S)[nH]c3ccccc3c2=O)CC1,-34,-3,-18,11,0,·,·
CCOc1ccccc1NS(=O)(=O)c1c(C(=O)OC)sc2cccc(F)c12,·,·,2,·,2,·,·
O=C(Nc1ccc(N2CCN(C(=O)c3ccco3)CC2)cc1)c1ccc([N+](=O)[O-])cc1Cl,-3,5,-4,-1,1,·,·
O=C(NCC(c1ccco1)N1CCN(c2ccccc2)CC1)c1cccs1 (stereo unspecified),-7,11,12,27,5,14%,17%
O=C(c1cc(-c2ccc(F)cc2)on1)N1CCCC1,-3,0,-11,25,0,-11%,-3%
CCC1(c2ccccc2)NC(=O)N(CC(=O)NNC(=O)CCN2CCN(c3ccccc3)CC2)C1=O (stereo unspecified),-10,12,-41,89*,68*,11%,21%
CCN1CCN(C/C(C)=C/c2ccccc2)CC1,2,1,-19,23,1,·,·
COC(=O)COc1ccc(NC(=O)Cn2nc(-c3ccccc3)c3ccccc3c2=O)cc1,-5,4,7,-3,0,·,·
CC(=O)Oc1oc(-c2ccccc2)nc1/C=N/c1ccccn1,-11,2,-1,-5,1,·,·
CCCc1cc(=O)[nH]c(Nc2cc(C)ccc2OC)n1,·,·,-26,·,-1,·,·
COc1ccc(/C=C/C(=O)C2CC2)cc1COc1c(C)cccc1C,0,4,·,10,1,·,·
COc1ccc(OC)c(CNC(=O)c2ccc(Sc3ccc(Cl)cc3)c(NC(C)=O)c2)c1,·,·,·,·,0,·,·
